Experimental data from PubChem BioAssay.
Calls of active or inactive are those of the source.

What was measured:
[1] = test system: Wnt5a (protein binding on small-molecule microarray); test: small molecules binding Wnt5a protein – biophysical, small-molecule microarray, 635/667 nm fluorescence, primary screen (AID 1142); settings: 635 nm fluorescence, higher = more signal;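 also: fluorescence read at 667 nm with signal to noise per printed feature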
[2] = ATP-based viability of Huh7 replicon cells – cell-based, CellTiter-Glo luminescence, basal, 48 h, cytotoxicity control for HCV replication inhibitor project, primary screen (AID 1143); settings: higher = more signal, called active from +8 up or from −8 down;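 also: Huh7 hepatoma cells carrying a hepatitis C replication reporter with no stimulus; test concentration not given here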
[3] = basal CRE-LacZ reporter activity in PC12 – cell-based, unstimulated, primary screen (AID 1145); settings: no forskolin, luminescence, 4.5 h, higher = more signal, called active from +8 up or from −8 down
[4] = forskolin-driven CRE-LacZ activity in PC12 – cell-based, CRE-LacZ reporter, forskolin-stimulated, primary screen (AID 1146); settings: luminescence, 4.5 h, higher = more signal, called active from +8 up or from −8 down;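 also: PC12 cells with 6xCRE LacZ reporter stimulated by forskolin 10 µM; beta-galactosidase reporter signal reflecting CREB driven transcription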
[5] = biological target: Streptavidin (Streptomyces avidinii) (UniProt P22629); test: compounds binding control protein streptavidin – biophysical, small-molecule microarray, 635/667 nm fluorescence, artefact control for SMM compound annotation, primary screen (AID 1147); settings: higher = more signal;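 also: signal reflects streptavidin binding to arrayed compounds as a control protein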
Streptavidin (Streptomyces avidinii), sequence (P22629 whole entry, looked up): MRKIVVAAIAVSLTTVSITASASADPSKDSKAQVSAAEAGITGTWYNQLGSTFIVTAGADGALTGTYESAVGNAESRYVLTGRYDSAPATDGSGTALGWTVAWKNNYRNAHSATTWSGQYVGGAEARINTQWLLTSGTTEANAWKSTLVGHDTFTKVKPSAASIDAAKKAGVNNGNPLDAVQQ

[6] = probe aInhba binding on compound microarray – biochemical, small-molecule microarray, 635/667 nm fluorescence, primary screen (AID 1148); settings: higher = more signal;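 also: score merges 667nm spot fluorescence with signal-to-noise for antibody binding to printed compounds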
[7] = biological target: Torsin-1A (Homo sapiens) (UniProt O14656); test: TOR1A wild-type binding on microarray – cell lysate, small-molecule microarray, lysate, 635/667 nm, primary screen (AID 1149); settings: COS7 hTOR1A-WT lysate, 635 nm fluorescence, higher = more signal
Torsin-1A (Homo sapiens), sequence (O14656 whole entry, looked up): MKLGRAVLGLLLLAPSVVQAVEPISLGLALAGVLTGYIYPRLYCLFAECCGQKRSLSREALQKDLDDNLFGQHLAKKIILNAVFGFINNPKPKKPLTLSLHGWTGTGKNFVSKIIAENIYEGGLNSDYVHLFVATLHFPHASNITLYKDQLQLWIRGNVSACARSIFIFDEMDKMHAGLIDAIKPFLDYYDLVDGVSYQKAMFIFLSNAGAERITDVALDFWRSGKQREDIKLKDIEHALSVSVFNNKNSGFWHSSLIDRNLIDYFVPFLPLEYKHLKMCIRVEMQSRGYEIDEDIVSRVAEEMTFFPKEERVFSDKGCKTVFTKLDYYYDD

[8] = biological target: Torsin-1A (Homo sapiens) (UniProt O14656); test: torsin A mutant lysate binding on microarrays – cell lysate, small-molecule microarray, COS7 lysate, 635/667 nm fluorescence, primary screen (AID 1150); settings: COS7 hTOR1A mutant lysate, 635 nm fluorescence, higher = more signal;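 also: score pools 667 nm emission and signal to noise measuring lysate protein binding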
[9] = test system: Sonic hedgehog protein (Shh); test: Sonic hedgehog microarray binding compounds – biochemical, small-molecule microarray, 635/667 nm fluorescence, primary screen (AID 1151); settings: 635 nm fluorescence, higher = more signal;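 also: Shh protein binding to compounds spotted on small-molecule microarray slides; score combines spot fluorescence intensity with signal-to-noise across triplicate slides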
[10] = optical density shifts of acrAB sulA E. coli – strain DRC41, OD650, 48 h, E. coli filamentation inducer project, primary screen (AID 1152); settings: higher = more signal, called active from +8 up or from −8 down;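 also: E. coli MC1000 strain DRC41 lacking acrAB efflux pump and sulA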
[11] = probe aLefty1 binding on compound microarray – biochemical, small-molecule microarray, 635/667 nm fluorescence, primary screen (AID 1153); settings: higher = more signal;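 also: score merges spot fluorescence with signal-to-noise ratio from the scanned slide images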
[12] = plasmodial surface anion channel blockers, osmotic lysis – cell-based, P. falciparum Indochina, OD700, 1 h, primary screen (AID 1154); settings: P. falciparum Indochina infected RBC osmotic lysis, higher = more signal, called active from +8 up or from −8 down
[13] = plasmodial surface anion channel blockers, osmotic lysis – cell-based, P. falciparum Indochina, OD700, 2 h, primary screen (AID 1155);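 also: lysis reports solute entry through the parasite surface anion channel PSAC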; settings: P. falciparum Indochina infected erythrocytes, higher = more signal, called active from +8 up or from −8 down
[14] = changes in parasitized red cell lysis, either direction – P. falciparum Indochina, OD700, 3 h, PSAC antagonist project, primary screen (AID 1156); settings: P. falciparum-infected erythrocytes, osmotic lysis, higher = more signal, called active from +8 up or from −8 down
[15] = plasmodial surface anion channel blockers, osmotic lysis – cell-based, P. falciparum Indochina, OD700, 18 h, primary screen (AID 1157); settings: P. falciparum Indochina infected erythrocytes, osmotic lysis OD700, 18 h; higher = more signal, called active from +8 up or from −8 down
[16] = S6 kinase pathway phospho-S6 level changes – cell-based, A549, cytoblot, luminescence, serum-stimulated, primary screen (AID 1158); settings: 5 h, higher = more signal;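 also: serum-stimulated A549 lung adenocarcinoma cells; signal is phosphorylated S6 detected by cytoblot immunostaining with HRP secondary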
[17] = biological target: NADPH oxidase 2 (Homo sapiens) (UniProt P04839); test: compounds shifting NOX2 Amplex Red fluorescence – cell-based, HEK293-NOX2, PMA-stimulated, NOX inhibitor project, primary screen (AID 1159); settings: 45 min, higher = more signal, called active from +8 up or from −8 down; also: test concentration not given here
NADPH oxidase 2 (Homo sapiens), sequence (P04839 whole entry, looked up): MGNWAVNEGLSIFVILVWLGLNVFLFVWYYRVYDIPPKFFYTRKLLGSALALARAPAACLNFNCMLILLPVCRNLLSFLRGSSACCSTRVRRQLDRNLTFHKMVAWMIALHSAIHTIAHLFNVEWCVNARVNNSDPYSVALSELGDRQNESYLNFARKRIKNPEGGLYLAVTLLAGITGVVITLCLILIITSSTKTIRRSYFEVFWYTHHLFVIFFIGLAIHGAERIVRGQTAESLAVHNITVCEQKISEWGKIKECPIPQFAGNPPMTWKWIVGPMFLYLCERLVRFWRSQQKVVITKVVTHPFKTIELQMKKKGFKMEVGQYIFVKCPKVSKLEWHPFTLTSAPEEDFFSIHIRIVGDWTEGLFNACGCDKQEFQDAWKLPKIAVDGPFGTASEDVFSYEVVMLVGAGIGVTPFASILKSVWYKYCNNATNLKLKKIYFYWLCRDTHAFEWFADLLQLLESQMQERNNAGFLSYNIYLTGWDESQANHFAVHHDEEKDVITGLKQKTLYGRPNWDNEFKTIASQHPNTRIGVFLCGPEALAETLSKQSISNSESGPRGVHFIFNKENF

[18] = biological target: NADPH oxidase 4 (Homo sapiens) (UniProt Q9NPH5); test: compounds shifting NOX4 Amplex Red fluorescence – cell-based, HEK293-NOX4, tetracycline-induced, NOX inhibitor project, primary screen (AID 1160); settings: HEK293-NOX4, Amplex Red H2O2 fluorescence, 45 min; higher = more signal, called active from +8 up or from −8 down
NADPH oxidase 4 (Homo sapiens), sequence (Q9NPH5 whole entry, looked up): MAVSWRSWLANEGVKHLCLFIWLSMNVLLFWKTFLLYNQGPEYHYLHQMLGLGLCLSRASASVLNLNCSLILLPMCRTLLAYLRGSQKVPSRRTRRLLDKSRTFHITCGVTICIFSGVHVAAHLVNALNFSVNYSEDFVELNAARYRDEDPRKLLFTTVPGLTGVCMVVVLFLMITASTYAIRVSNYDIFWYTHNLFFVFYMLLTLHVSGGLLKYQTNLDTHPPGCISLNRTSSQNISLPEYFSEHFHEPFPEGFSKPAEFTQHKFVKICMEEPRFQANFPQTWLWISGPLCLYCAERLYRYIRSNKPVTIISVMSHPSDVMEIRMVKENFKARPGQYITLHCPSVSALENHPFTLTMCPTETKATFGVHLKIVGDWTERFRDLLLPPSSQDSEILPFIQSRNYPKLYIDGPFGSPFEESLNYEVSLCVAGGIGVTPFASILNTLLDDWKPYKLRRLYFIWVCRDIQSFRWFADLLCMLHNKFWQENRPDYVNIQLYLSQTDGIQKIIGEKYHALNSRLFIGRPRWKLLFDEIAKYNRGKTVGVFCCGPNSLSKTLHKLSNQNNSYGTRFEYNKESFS

[19] = biological target: NADPH oxidase 5 (Homo sapiens) (UniProt Q96PH1); test: compounds shifting NOX5 Amplex Red fluorescence – cell-based, HEK293-NOX5, NOX inhibitor project, primary screen (AID 1161); settings: HEK293-NOX5, ionomycin, 45 min, higher = more signal
NADPH oxidase 5 (Homo sapiens), sequence (Q96PH1 whole entry, looked up): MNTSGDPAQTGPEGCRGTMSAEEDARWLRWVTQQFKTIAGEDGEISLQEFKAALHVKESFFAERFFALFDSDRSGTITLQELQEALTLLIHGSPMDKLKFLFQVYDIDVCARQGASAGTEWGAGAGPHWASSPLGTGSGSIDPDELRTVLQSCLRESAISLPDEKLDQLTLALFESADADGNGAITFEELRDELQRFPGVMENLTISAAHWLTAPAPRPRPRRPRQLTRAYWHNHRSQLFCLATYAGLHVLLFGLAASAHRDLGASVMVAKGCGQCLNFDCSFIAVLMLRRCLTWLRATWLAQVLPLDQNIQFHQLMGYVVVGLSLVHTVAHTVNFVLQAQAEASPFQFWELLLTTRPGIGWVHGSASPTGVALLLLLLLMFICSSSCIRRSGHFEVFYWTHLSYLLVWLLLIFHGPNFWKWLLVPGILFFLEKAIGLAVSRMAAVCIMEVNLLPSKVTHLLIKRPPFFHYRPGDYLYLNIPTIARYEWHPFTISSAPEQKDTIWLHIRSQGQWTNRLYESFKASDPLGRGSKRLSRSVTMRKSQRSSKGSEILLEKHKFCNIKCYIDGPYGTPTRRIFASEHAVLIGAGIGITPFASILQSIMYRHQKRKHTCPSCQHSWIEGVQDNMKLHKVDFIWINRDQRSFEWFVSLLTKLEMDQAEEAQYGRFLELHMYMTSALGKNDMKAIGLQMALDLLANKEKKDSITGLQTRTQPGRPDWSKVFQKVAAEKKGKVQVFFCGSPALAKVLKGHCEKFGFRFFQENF

CCCNC(=O)[C@@H]1c2ccccc2C(=O)N(Cc2cc(F)cc(C(F)(F)F)c2)[C@H]1c1ccc(CO)cc1
composite z-score [1]: 0.411
z-score [2]: -2.08 (inactive)
z-score [3]: -0.529 (inactive)
z-score [4]: -1.53 (inactive)
composite z-score [5]: 0.568
composite z-score [6]: 0.157
composite z-score [7]: 0.528
composite z-score [8]: 0.457
composite z-score [9]: 1.93
z-score [10]: 1.86 (inactive)
composite z-score [11]: 0.251
z-score [12]: 2.1 (inactive)
z-score [13]: -0.314 (inactive)
z-score [14]: 0.064 (inactive)
z-score [15]: -0.73 (inactive)
z-score [16]: 1.74
z-score [17]: 1.2 (inactive)
z-score [18]: 0.609 (inactive)
z-score [19]: 0.676

C=CCNC(=O)[C@H]1[C@@H]2C(=O)O[C@@H](c3ccccc3)[C@@H](c3ccccc3)N2[C@@H](c2ccccc2OCCO)[C@]12C(=O)N(C(=O)OCCOC)c1ccc(C#CCNC(N)=O)cc12
composite z-score [1]: -0.0103
z-score [2]: -1.76 (inactive)
z-score [3]: -0.471 (inactive)
z-score [4]: 0.948 (inactive)
composite z-score [5]: 0.98
composite z-score [6]: 0.026
composite z-score [7]: 0.661
composite z-score [8]: 0.296
composite z-score [9]: 0.633
z-score [10]: 1.8 (inactive)
composite z-score [11]: 0.178
z-score [12]: 2.13 (inactive)
z-score [13]: -0.0443 (inactive)
z-score [14]: 0.391 (inactive)
z-score [15]: -1.3 (inactive)
z-score [16]: 1.78
z-score [17]: 1.76 (inactive)
z-score [18]: 1.35 (inactive)
z-score [19]: -0.971

O=C(O)[C@@H]1Cc2c([nH]c3ccccc23)[C@@H](c2ccccc2)N1
composite z-score [1]: 0.019
z-score [2]: -0.691 (inactive)
z-score [3]: 0.109 (inactive)
z-score [4]: -1.69 (inactive)
composite z-score [5]: 0.29
composite z-score [6]: -0.164
composite z-score [7]: 0.589
composite z-score [8]: 0.409
composite z-score [9]: 0.371
z-score [10]: 0.327 (inactive)
composite z-score [11]: -0.202
z-score [12]: 0.864 (inactive)
z-score [13]: 0.71 (inactive)
z-score [14]: 1.46 (inactive)
z-score [15]: 0.152 (inactive)
z-score [16]: -0.344
z-score [17]: 1.04 (inactive)
z-score [18]: -0.429 (inactive)
z-score [19]: -0.614

CCN1C(C)=C(C(=O)OC)[C@@H](c2ccccc2)N2C(=O)[C@@]3(C(=O)OC)O[C@@]12[C@@H]1C(=O)N(c2ccccc2)C(=O)[C@@H]13
composite z-score [1]: 0.313
z-score [2]: -1.77 (inactive)
z-score [3]: 0.384 (inactive)
z-score [4]: -1.28 (inactive)
composite z-score [5]: 0.424
composite z-score [6]: -0.211
composite z-score [7]: 0.224
composite z-score [8]: 0.644
composite z-score [9]: 0.798
z-score [10]: 0.325 (inactive)
composite z-score [11]: 0.0166
z-score [12]: 0.69 (inactive)
z-score [13]: -0.39 (inactive)
z-score [14]: 0.0305 (inactive)
z-score [15]: -1.08 (inactive)
z-score [16]: 0.422
z-score [17]: -0.816 (inactive)
z-score [18]: 0.267 (inactive)
z-score [19]: -0.283
